Laboratory results published in PubChem BioAssay AID708 (SRMLSC, 2007).
The campaign covered roughly 65,000 compounds. Fewer than 10 were called active.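 Rule for the calls: active = at 10 µM dose, initial 340 nm absorbance at least 2 fold that of control wells; inactive = change under 2 fold.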 These entries were drawn from the full list.

Experiment: A340 optical interference by library compounds – biochemical, MLSMR library, data from PS, PMK, MK assays, artefact control, profiling panel (AID 708);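 note: initial absorbance extrapolated from kinetic A340 decline of NADH oxidation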
Conditions: compound absorbance at 340 nm, fold over control; at 10 µM; active compounds read high

Fold change, inactive:
CCCCCN(C(=O)NC(=O)Nc1ccccc1C)S(C)(=O)=O 1, CCNc1nc(N)nc(Oc2ccc(OCC)nn2)n1 1.07, CCOC(=O)CSc1nncc2ccc(OC)c(OC)c12 1.07, CCN(CC)S(=O)(=O)c1cc(C(=O)Nc2ccccn2)ccc1C 1.09, Cc1c2cnn(-c3ccccc3)c(=O)c2c(C)n1CCCC(=O)N1CCN(C)CC1 1.06, CNC(=O)c1cc2c(ccc3ccccc32)oc1=N 1.04, CSc1ncccc1C(=O)OCC(=O)N1CCOCC1 1.01, COc1ccc(-c2cn3ccsc3n2)cc1 1, CCCn1c(C(O)c2ccc(OCC)cc2)nc2ccccc21 (stereo unspecified) 1.02, O=C(NCc1ccco1)C1CCCN(S(=O)(=O)c2cccc3nonc23)C1 (stereo unspecified) 1.03, CCn1nc(NC(=O)c2ccco2)c2cc3ccc(C)cc3nc21 1.07, Cc1ccc(-n2nc(-c3ccco3)cc2C(=O)NCc2cccnc2)cc1 0.99, COc1ccc(C2CC(c3ccc(C)cc3)Nc3nc(N)nn32)cc1 (stereo unspecified) 1.02, Cc1ccc(C(=O)Nc2nnc(-c3ccncc3)s2)o1 1.33, CN(CCC#N)c1ncnc2scc(-c3ccccc3)c12 1.03, COc1ccc(C2CC(c3ccc(C)cc3)Nc3ncnn32)cc1 (stereo unspecified) 0.99, CSc1nsc(SC)c1NC(=O)OC1CCCCC1 1.03, Cc1ccc(NC2=NC(c3ccccc3)n3c(nc(C)cc3=O)N2)cc1 (stereo unspecified) 1.01, Cc1ccc(C2c3c(oc4ccc(C)cc4c3=O)C(=O)N2CCCN2CCOCC2)cc1 (stereo unspecified) 1.07, Cc1occc1C(=O)Nc1nnc(-c2ccncc2)s1 1.18, CCn1c(SCC(=O)NCc2ccco2)nnc1-c1ccc(N)cc1 1.03, COc1cccc(OCCOc2cccc(/C=N/n3cnnc3)c2)c1 1.05, C=CCn1c(CC(=O)Nc2cccc(OC)c2)nnc1SCC(=O)NC1CCCCC1 1.04, Cc1ccc(NC(=O)CS(=O)CC(=O)N(c2ccccc2)C(C)C(=O)NC2CCCC2)cc1 (stereo unspecified) 0.99, CCCOc1ccccc1-c1nc(SCCC(=O)O)n[nH]1 1, O=c1cccc(-c2ccc(Br)cc2)o1 1.07, CN1C(C)(C)CC(NC(=O)CCC(=O)NC2CC(C)(C)N(C)C(C)(C)C2)CC1(C)C 1.05, Cc1ccc(S(=O)(=O)NCc2csc(C)n2)c(C)c1 0.97, CCOC(=O)c1ccccc1NC(=O)CC1Nc2ccccc2NC1=O (stereo unspecified) 1.07, O=C(CCCOc1ccccc1)Nc1cccc(C(=O)O)c1 1.03, O=P(c1cccs1)(c1cccs1)c1cccs1 1.01, Cc1nnc(SCc2ccc(C(=O)c3ccc(Cl)cc3)o2)n1-c1ccccc1 1.14, c1csc(-c2cn3c(n2)SCC3)c1 1.03, COc1ccc(OCc2cccc(C(=O)N3CCCC3)c2)cc1 0.98, CCCC(=O)C1=C(N(C)c2ccccc2)CC(C)(C)C(C(=O)OC)C1=O (stereo unspecified) 1.04, c1ccc(-c2nnc(SCc3nc4ccccc4[nH]3)o2)cc1 1, CC(=O)c1cccc(NC(=O)N2CCCC2C(=O)NCCC(C)C)c1 (stereo unspecified) 1, Cc1ccccc1S(=O)(=O)Cc1ccc(C(=O)NCCN2CCCCC2C)o1 (stereo unspecified) 0.98, CCOc1ccc(C2C(C(=O)O)c3ccccc3C(=O)N2CCN2CCOCC2)cc1 (stereo unspecified) 1.01, Cc1ccccc1OCCC(=O)Nc1c(C)n(C)n(-c2ccccc2)c1=O 1.04, COc1ccccc1NC1=NC(c2ccc(Cl)cc2)N=C(N)N1 (stereo unspecified) 1.01, CC1CN(C(=O)CN2C(=O)NC(C)(c3ccccc3)C2=O)CC(C)O1 (stereo unspecified) 1.02, CCC(C)Sc1nc(C)nc2c1c(=O)n(C)c(=O)n2C (stereo unspecified) 1.03, CCNc1nc(NCC)nc(N(C)n2cnnc2)n1 1.02, CC(C)c1cc(C(=O)O)on1 0.99, O=C(CCCC(=O)N(CC(=O)NC1CCCC1)Cc1ccccc1Cl)Nc1ccccn1 1.01, O=C(CCN1C(=O)C2C3C=CC(C3)C2C1=O)Nc1ccccc1F (stereo unspecified) 0.99, COc1ccc(OC)c(C(c2nnnn2C(C)(C)C)N2CCc3ccccc3C2)c1 (stereo unspecified) 1.04, O=C(OCC(=O)N1CCN(C(=O)c2ccco2)CC1)c1ccccc1Cc1ccccc1 1, CC(C)CCNC(=O)CCNS(=O)(=O)c1ccc(Cl)cc1 0.97, Cc1cc(/C=N/n2cnnc2)c(C)n1-c1cccc(C(=O)O)c1 1.11, O=C(CNCCO)NC12CC3CC(CC(C3)C1)C2 1.03, CCN(c1ccccc1)S(=O)(=O)c1ccc(N)cc1 1.02, CC(=O)NS(=O)(=O)c1ccccc1 1, CCC(CC)c1nnc(NS(=O)(=O)Cc2ccccc2)s1 1.04, CCOc1cc(S(=O)(=O)NC2CC(C)(C)NC(C)(C)C2)ccc1F 1.05, O=C1CCCC(O)=C1C=NCCc1ccccc1 0.99, O=C(Nc1cc(=O)[nH]c2ncnn12)c1ccccc1Cl 0.98, Cn1c2c(c(=O)n(C)c1=O)C(c1ccc(O)cc1)Nc1ccccc1O2 (stereo unspecified) 1, Cc1occc1C(=O)N1CCCc2ccccc21 1.01, COc1ccc(C2SCCN2S(=O)(=O)c2ccccc2)cc1OC (stereo unspecified) 0.98, Cc1cc(C)cc(N(C(C)C(=O)Nc2c(C)n(C)n(-c3ccccc3)c2=O)S(C)(=O)=O)c1 (stereo unspecified) 1.05, Cn1nnnc1SCC(=O)N1CCN(Cc2ccccc2)CC1 1.01, CC(=O)Nc1cc(C(=O)O)ccc1S(=O)(=O)c1ccc(Cl)cc1 1.03, CCC1CCCCN1CCNS(=O)(=O)c1ccc2c(c1)CCN2C(C)=O (stereo unspecified) 1.03, O=C(CSc1nnc(-c2ccoc2)o1)N1CCOCC1 1.05
